{
  "source": "ChEMBL document CHEMBL4513216",
  "about": "“Probing the Open Global Health Chemical Diversity Library for Multistage-Active Starting Points for Next-Generation Antimalarials” (ACS Infect Dis, 2020)",
  "note": "Screen size: about 69,000 compounds; about 8,600 (12%) showed an effect of 50% or more. This excerpt belongs to a sample that is enriched for strong results.",
  "data": [
    {"system": "Plasmodium berghei", "experiment": "Screen against P. berghei liver stage (PbLuc), transformed with Luciferase, at 10uM", "assay_type": "functional, HepG2", "details": "tested at 10 uM", "units": {"INHIBITION": "%"}, "values": [
      {"smiles": "OCc1ccccc1CNCC1CNc2ccnn2C1", "note": "(configuration not stated)", "INHIBITION": -17},
      {"smiles": "Cc1n[nH]c2c1C(c1ccc(Cl)cc1)SCC(=O)N2", "note": "(configuration not stated)", "INHIBITION": 46.7},
      {"smiles": "CCOC(=O)C1CC2(CCOCC2)N2CCC(=O)N12", "note": "(configuration not stated)", "INHIBITION": 20.7},
      {"smiles": "CC(C)c1nnc(NC(=O)CSCc2cc(=O)n3ccccc3n2)s1", "INHIBITION": 38.9},
      {"smiles": "Clc1ccc(OCCN2CCN(CCn3cncn3)CC2)cc1", "INHIBITION": 47.4},
      {"smiles": "Cc1cnc(NCC(C)(C)N2CCOCC2)nc1", "INHIBITION": 65.7},
      {"smiles": "CCN1CCC(CC(=O)N[C@H](C(=O)O)c2cccc(F)c2F)CC1", "INHIBITION": -2.39},
      {"smiles": "COc1c(C2CCCN2C(=O)c2cnc(C)cn2)c(C)nn1C", "note": "(configuration not stated)", "INHIBITION": -14.7},
      {"smiles": "CCN1CC2(CCC1=O)CCN(C(=O)C(O)c1cccc(Cl)c1)CC2", "note": "(configuration not stated)", "INHIBITION": 71.1},
      {"smiles": "CCc1noc(CC)c1CNC(=O)Nc1ccc2[nH]nnc2c1", "INHIBITION": 27.2},
      {"smiles": "CN1CCCN(C(=O)NCc2cc(Br)cs2)CC1", "INHIBITION": -13.935},
      {"smiles": "Cc1cc(C)c2nc(C)cc(C(=O)N3CC(O)CO3)c2c1", "note": "(configuration not stated)", "INHIBITION": 22.6},
      {"smiles": "CN(C)CC1(O)CCCN(c2ccnc3c(C(F)(F)F)cccc23)C1", "note": "(configuration not stated)", "INHIBITION": 7.24},
      {"smiles": "Cc1cn2nc(N3CCCC3Cn3nc(C)nc3C)sc2n1", "note": "(configuration not stated)", "INHIBITION": -39.7},
      {"smiles": "Cn1ccc(C(=O)NCc2cccc(CN3CCCC3)c2)cc1=O", "INHIBITION": 48.8},
      {"smiles": "Cc1ccccc1-c1cncc(C2CCN(CC(=O)N(C)C)CC2)n1", "INHIBITION": -0.371},
      {"smiles": "CCn1cc(CN2CCC(c3nnc(CN(C)C)n3CC)CC2)cn1", "INHIBITION": 15.1},
      {"smiles": "Cc1ccccc1SCC(=O)NC1CCC(n2cnnc2)CC1", "note": "(configuration not stated)", "INHIBITION": 34.1},
      {"smiles": "CN(CCn1nc2ccccn2c1=O)CC(=O)N(C)C1CCCCC1", "INHIBITION": -111},
      {"smiles": "Cc1nn(C)c(C)c1C1CCCN1C(=O)CCCNc1ncccn1", "note": "(configuration not stated)", "INHIBITION": -16},
      {"smiles": "CCOC(=O)Cn1c(=O)[nH]c2cn(-c3ccccc3)c(=O)n21", "INHIBITION": 7.3},
      {"smiles": "Cn1ccnc1CN1CCC2(CC1)CC(N1CCCC1)c1ccccc12", "note": "(configuration not stated)", "INHIBITION": 24.6},
      {"smiles": "CC(=O)NCC1CCN(Cc2nc(C3CC3)no2)CC1", "INHIBITION": 57.5},
      {"smiles": "Cc1nnc2n1CCN(C(=O)c1cc(Cl)c(Br)[nH]1)C2", "INHIBITION": -33.32},
      {"smiles": "O=C(c1cscn1)N1CCC[C@]2(C[C@@H](OCC3CC3)CO2)C1", "INHIBITION": 36.9},
      {"smiles": "O=C(O)c1ccccc1-c1ccc(CN2CCC(CO)C2)cc1", "note": "(configuration not stated)", "INHIBITION": -12.3},
      {"smiles": "CC(C)C(=O)NCC(=O)N1CCC2(CC1)c1ccccc1[C@@H](N)[C@@H]2O", "INHIBITION": -26.1},
      {"smiles": "O=C(CC1CC1)N1C[C@@H]2CCN(c3cnccn3)C[C@@H]2C1", "INHIBITION": 15.7},
      {"smiles": "O=C(c1ccc(Cl)cc1)N1CC2(CCNC2)OCc2ccccc21", "note": "(configuration not stated)", "INHIBITION": 39.1},
      {"smiles": "CC(O)CNC(=O)CCc1nc2ncccc2[nH]1", "note": "(configuration not stated)", "INHIBITION": 26.6},
      {"smiles": "COc1ccccc1CN(C)c1nc2c(cnn2C)c(=O)[nH]1", "INHIBITION": 27.9},
      {"smiles": "Cc1ccc(CCCC(=O)N2CCN(C3CCCN(C)C3)CC2)s1", "note": "(configuration not stated)", "INHIBITION": 15.7},
      {"smiles": "Cc1n[nH]cc1CNC(=O)CCCc1cccs1", "INHIBITION": 54.5},
      {"smiles": "Cc1ccc(CSc2nc(N)cc(NCCC(=O)N3CCCC3)n2)cc1", "INHIBITION": 36.6},
      {"smiles": "Cc1cc(Nc2cnccn2)cc(C2CCCN2)n1", "note": "(configuration not stated)", "INHIBITION": 21.7},
      {"smiles": "COc1ccccc1CNC(C)c1ccc(-n2ccnc2)cc1", "note": "(configuration not stated)", "INHIBITION": 70.3},
      {"smiles": "CN1CCOC(CNC(=O)CCCOc2ccccc2F)C1", "note": "(configuration not stated)", "INHIBITION": 52},
      {"smiles": "Cc1noc(C)c1CN1CC[C@H]2OCC[C@@H](C(=O)NCC3CC3)[C@H]2C1", "INHIBITION": 54.7},
      {"smiles": "OCCn1cc(CN2CCN(CCOCC(F)(F)F)CC2)cn1", "INHIBITION": 54.9},
      {"smiles": "Cc1nnc(Nc2cccc(C3CCN(CCO)CC3)n2)s1", "INHIBITION": 13.6},
      {"smiles": "Cc1cc(C(=O)NCc2cnn(C)c2C)nc(N2CCCCCC2)n1", "INHIBITION": -7.53},
      {"smiles": "CN(Cc1cccs1)C(=O)CN1CCCC(Cn2cncn2)C1", "note": "(configuration not stated)", "INHIBITION": -4.16},
      {"smiles": "COc1ccc(NCCC(=O)NCc2cccnc2N(C)C)cc1", "INHIBITION": -14.9},
      {"smiles": "CCCn1cc(C(=O)NCC(=O)NC2CC2)c(C)n1", "INHIBITION": 60.3},
      {"smiles": "CCOc1ccc(CN2CCOCC2c2[nH]ncc2C)cc1CO", "note": "(configuration not stated)", "INHIBITION": 29.65},
      {"smiles": "CCn1nc(C)c(S(=O)(=O)N(C)c2ccc(Cl)cn2)c1C", "INHIBITION": 0.643},
      {"smiles": "COCC(=O)N1CCC2(CC1)CC(COC)N(c1ncccn1)C2", "note": "(configuration not stated)", "INHIBITION": -6.23},
      {"smiles": "Cc1cc(=O)[nH]c(=O)n1COCc1ccccc1", "INHIBITION": 13.6},
      {"smiles": "CCc1ccc(N2CCC(NS(=O)(=O)N(CC)CC)CC2)cc1", "INHIBITION": 53.4},
      {"smiles": "CCOCc1ccc(CNc2cncc(-n3cccn3)n2)cc1", "INHIBITION": 80.6},
      {"smiles": "Cc1nc(CN2CCC3(CC2)CC(c2cccnc2)C(=O)N3C)cs1", "note": "(configuration not stated)", "INHIBITION": 34.5},
      {"smiles": "CNc1cc(C)nc(-c2cc(NCCO)nc3[nH]ccc23)n1", "INHIBITION": -28.4},
      {"smiles": "Cc1cnc(N2CCC3(CC2)CC3CNC(=O)N(C)C)nc1", "note": "(configuration not stated)", "INHIBITION": 7.24},
      {"smiles": "CN(Cc1csc(-c2cccs2)n1)Cc1cccnc1N", "INHIBITION": 55.9},
      {"smiles": "O=C(NCCn1cc(Cl)cn1)C1CCN(C(=O)C2CC2)CC1", "INHIBITION": 2.55},
      {"smiles": "COCc1noc(-c2cc(Cl)c3c(c2)OCCCO3)n1", "INHIBITION": 19.8},
      {"smiles": "Cc1[nH]ncc1CCCNC(=O)Nc1ccccc1", "INHIBITION": 24.6},
      {"smiles": "CN1CC(=O)N(c2cccc(F)c2)CC12CCN(CC1CC1)C2", "note": "(configuration not stated)", "INHIBITION": 19.5},
      {"smiles": "O=C(c1ccccc1)N1CC[C@H]2C[C@H](c3nnc(C4CC4)o3)O[C@@H]2C1", "INHIBITION": 38.5},
      {"smiles": "CCCn1nccc1NC(=O)CN1CCC[C@H]1CO", "INHIBITION": -72.2},
      {"smiles": "O=C(c1ccnnc1)N1CC[C@H]2C[C@H](c3ccncn3)O[C@@H]2C1", "INHIBITION": 25.2},
      {"smiles": "O=C(c1ccccc1O)N1CCN(C(=O)C2CCC2)CC1", "INHIBITION": -14.3},
      {"smiles": "CC(C)NC(=O)N1CCC2(CC(=O)N(c3cccc(C#N)c3)C2)C1", "note": "(configuration not stated)", "INHIBITION": 66.5},
      {"smiles": "Cc1cc(N2CCN3CCCCC3C2)n2nc(C)c(C)c2n1", "note": "(configuration not stated)", "INHIBITION": 16.8},
      {"smiles": "CS(=O)(=O)N[C@@H]1CN(Cc2ccccc2)C[C@H]1O", "INHIBITION": 22.8},
      {"smiles": "COC1CN(C(=O)CC2CCCC2)CCC(=O)N(C)c2ccccc21", "note": "(configuration not stated)", "INHIBITION": 11.6},
      {"smiles": "Cc1cc(C)n2c(CNCCNc3ccccc3)cnc2n1", "INHIBITION": -35.2}
    ]}
  ]
}
